Assay results: PubChem BioAssay AID2314 (National Center for Advancing Translational Sciences (NCATS), 2010)
Hit rate of the full screen: of about 300,000 compounds, about 37,000 (12%) were called active. What follows is part of a selection rich in actives, with near analogues and random picks from the rest. Unmarked numbers belong to inactive results. No stated cut-off is given here; in the data, active means max response mostly above about 13% (no sharp cut-off); inactive means mostly below about 14%.

assay: Cycloheximide Counterscreen for Small Molecule Inhibitors of Shiga Toxin; conditions: cell reporter, cycloheximide protein synthesis inhibition counterscreen; stronger effect = higher value; further: read at 38.3 µM for the half of the compounds with a filed dose; 0% is about no effect

SMILES | max response
Cc1cc(C(F)(F)F)nc(SCC(=O)Nc2nccs2)n1 | -1.23%
COc1ccc(C(C(=O)NCC2CCCO2)N(C(=O)Cn2nnc3ccccc32)c2ccc(NC(C)=O)cc2)cc1OC (stereo not drawn) | -1.07%
CCOc1ccc(C(CC(=O)O)NC(=O)Cc2ccccc2)cc1OC (stereo not drawn) | -1.44%
CCOC(=O)N1CCC(NC(=O)c2cnn3ccccc23)CC1 | -4.51%
O=C(Cn1cc(-c2nnnn2-c2ccc(Cl)cc2)c(=O)c2ccccc21)c1ccccc1 | -5.16%
COCC1CCCN(Cc2nc(-c3ccc4c(c3)OCO4)no2)C1 (stereo not drawn) | 42.1% (active)
Oc1ccc(N2CCN(C(=S)NCc3ccccc3)CC2)cc1 | -5.44%
CC(=O)N/C(=C/c1ccc(OC(F)F)cc1)C(=O)O | 1.24%
COc1cccc(NC(=O)C2C(c3ccccc3)C2(Cl)Cl)c1 (stereo not drawn) | 1.73%
COc1ccc(CNC(=O)c2ccc3oc(C(C)C)nc3c2)cc1 | 43.8% (active)
CCCc1nc(NCc2ccc3c(c2)OCO3)c2nnn(Cc3ccccc3Cl)c2n1 | -2.15%
COc1cc(CN2CCCC(C(=O)c3ccc(SC)cc3)C2)cc(Cl)c1O (stereo not drawn) | 4.43%
O=C(COC(=O)C1CCCCC1)Nc1ccc([N+](=O)[O-])cc1 | 24.8% (active)
CCN1CCN(C(=O)C2CCN(S(=O)(=O)c3cc(Cl)ccc3Cl)CC2)CC1 | -1.01%
Cc1ccc(OCC(=O)Nc2ccc(N3CCN(C(=O)c4ccco4)CC3)cc2)c(C)c1 | -1.02%
Cc1ccc(C(=O)NC2CCN(C(=O)Nc3ccc(F)cc3)CC2)cc1 | -5.94%
CCS(=O)(=O)C1=NSC2=NC(=O)/C(=C\c3cc(C)n(-c4cccc(OC)c4)c3C)C(=N)N21 | 3.96%
O=C(O)c1cccnc1NC1CCCC1 | -2.86%
CC(C)CNC(=O)C(=O)NCc1ccccc1 | -1.62%
CCN(CC)c1ccc(/C=N/NC(=O)CNC(=O)c2cccs2)cc1 | 19.2% (active)
O=C(CSc1nnc(-c2ccco2)n1CC1CCCO1)c1ccccc1 (stereo not drawn) | 8.39%
CC(C)C(NS(=O)(=O)c1ccc(-c2ccc(Br)cc2)cc1)C(=O)O (stereo not drawn) | 7.4%
N/C(=N\OC(=O)Nc1ccccc1)c1ccno1 | 24.5% (active)
CCCOc1ccc(-c2c(C(=O)N/N=C/c3ccco3)nnn2-c2nonc2N)cc1 | -0.593%

SMILES | max response
COc1cc(OC)c2c(-c3cccc(-c4cccc(N)c4)c3)cc(=O)oc2c1 | -2.04%
CC(=O)N1CCSc2ccc(S(=O)(=O)N3CCC(C)CC3)cc21 | 11.3%
CCOC(=O)[C@H]1[C@H]2COc3cc(OC)ccc3[C@@H]2N2C(=O)N(c3ccc(Br)cc3)C(=O)[C@@]12C | -2.74%
Cc1cc(CNCc2c(C(=O)N(C)Cc3ccccc3)nc3ccccn23)nn1C | 1.54%
COC(=O)CCCC1=CC2=C(c3ccccc3)C(=O)C(C)(OC(=O)C3CCCC3)C(=O)C2=CN1c1ccc(OC)cc1 (stereo not drawn) | -2.86%
CC(C)C(C)NC(=O)COc1ncnc2ccccc12 (stereo not drawn) | -3.43%
NC(=O)c1c(NC(=O)CSc2nc(N)cc(=O)[nH]2)sc2c1CCCC2 | -0.688%
Cc1c(C2=CCN(S(=O)(=O)c3ccc(Cl)cc3)CC2)c2ccccc2n1C | -3.88%
O=C(CN1CCN(S(=O)(=O)c2cc(Cl)ccc2Cl)CC1)c1ccc(O)c(O)c1 | 6.66%
COc1ccc(C2NC(=O)c3ccccc3N2)cc1 (stereo not drawn) | 19.8% (active)
Cc1cc(NC(=O)c2cc(-c3cccs3)on2)nn1Cc1ccc(Cl)cc1 | 9.8%
Cc1ccnc(NC(=O)C2CCN(S(=O)(=O)c3c(C)c(C)cc(C)c3C)CC2)c1 | 13.3% (active)
COc1ccc(NC(=O)CCCN2C(=O)C(c3ccccc3)Oc3cccnc32)cc1 (stereo not drawn) | 21.3%
CCC(=O)Nc1ccc(Nc2nc(Cl)nc(Nc3ccc(NC(=O)CC)cc3)n2)cc1 | -3.17%
COc1ccc(N(CC(=O)NC(C)(C)C)C(=O)c2ccco2)cc1 | 1.33%
CC1CCCN(C(=O)c2ccc3c(c2)C(=O)N(CCC2=CCCCC2)C3=O)C1 (stereo not drawn) | 2.05%
O=C(NCCN1CCOCC1)c1ccc2c(c1)ncn2C1CCCC1 | 1.03%
CCCc1cc(-c2n[nH]c(=S)n2CC)c2ccccc2n1 | -5.71%
O=[N+]([O-])c1ccc(N2CCN(c3ccc(F)cc3)CC2)cn1 | -1.96%
CCOC(=O)C1CCN(C(=O)c2ccccc2N(C)S(=O)(=O)c2ccccc2)CC1 | -2.92%
CC(=O)c1cccc(NC(=O)c2ccncc2)c1 | 7.01%
Cc1nnnn1/C(=C\c1ccccc1)C(=O)OCC(=O)N1CC2(C)CC1CC(C)(C)C2 (stereo not drawn) | -5.53%
COc1ccc(C(=O)OCC(=O)NC(=O)CCSc2ccccc2)cc1 | 3.82%
CCOc1ccc(NC(=O)COc2ccc(C(=O)NC3CCCc4ccccc43)cc2OC)cc1 (stereo not drawn) | -1.56%

SMILES | max response
Cc1cc(-c2nnc(SCC(=O)Nc3ccc(F)cc3)n2N)n[nH]1 | 0.984%
Cn1cnc([N+](=O)[O-])c1Sc1ccccc1 | -3.34%
COc1ccc(NC(=O)[C@H](NC(=O)[C@@H]2Cc3ccccc3CN2)c2ccccc2)cc1 | -1.13%
CCc1cc2c(N3CCN(c4nnc(CC)s4)CC3)ncnc2s1 | -4.57%
O=C1NC(=Nc2ccc(Cl)cc2)SC1Cc1cccc(Cl)c1Cl (stereo not drawn) | -3.08%
COc1ccc(C(=O)NC(=S)Nc2ccc(Cl)cn2)cc1OC | -1.11%
Cc1ccccc1NC(=O)c1cc(S(=O)(=O)Nc2cccc(C(=O)O)c2)ccc1Cl | -4.93%
COc1ccc(N2CCN(C3CCCCC3NS(=O)(=O)c3ccccc3)CC2)cc1 (stereo not drawn) | -5.98%
CC(C)=C1SC(N2CCN(c3cccc(C)c3)CC2)=NC1=O | -1.33%
COC(=O)c1ccc(COc2ccc(/C=C/C(=O)c3ccc(OC)c(CSCC(=O)O)c3)cc2OC)cc1 | 16.2% (active)
CCCC(C)NC(=O)C1CCN(C(=O)C2CC(=O)N(c3ccc(C)cc3)C2)CC1 (stereo not drawn) | -4.68%
O=C(O)CSc1c2c(nc3cc(C(=O)Nc4cccc(C(F)(F)F)c4)ccc13)CCCC2 | -2.41%
O=c1c(-c2ccccc2Cl)c[nH]n1-c1ccccc1 | 8.14%
COc1ccc(-c2noc(-c3ccc(C)cc3)n2)cc1 | 39.5% (active)
Cc1ccc(C(=O)NCCNC(=O)c2ccccc2)cc1 | 2.82%
Clc1ccccc1SCc1nc2ccccc2[nH]1 | 52.8% (active)
CC(OC(=O)c1ccc2noc(-c3ccccc3)c2c1)C(N)=O (stereo not drawn) | 2.78%
CCOc1ccc(C(=O)Nc2ccc(S(=O)(=O)NCC3CCCO3)cc2)cc1OCC (stereo not drawn) | -3.06%
CCc1ccc(NC(=O)NC(C)c2ccc3c(c2)OCO3)cc1 (stereo not drawn) | 0.596%
COCCN1C(=O)C(=O)/C(=C(/O)c2ccc(S(=O)(=O)N3CCCCC3)cc2)C1c1ccc(OC)c(OC)c1 (stereo not drawn) | -1.21%
COc1ccc(Nc2cc(=O)oc3ccccc23)cc1 | -1.7%
CN(C(=O)CSc1nnnn1-c1ccccc1)C1CCCCC1 | 17.1% (active)
COC(=O)c1ccc(NC(=S)NN2CCOCC2)cc1 | 20.6% (active)
Cc1c(CN2CCC(CO)(CCOc3ccccc3)CC2)[nH]c2ccc(Cl)cc12 | -1.37%

SMILES | max response
Cc1ccc(NC(=O)CN2CCc3ccccc3C2)cc1C | 18%
COc1ccc(-c2csc3nc(-c4ccccc4F)oc(=O)c23)cc1OC | -1.13%
O=C(CSc1ccccc1)Nc1ccc(NC(=O)c2ccco2)cc1 | 16.6%
CC(NC(=O)CCC(=O)N1CCN(S(=O)(=O)c2ccc(Cl)cc2)CC1)c1ccccc1 (stereo not drawn) | 4.89%
O=C(/C=C\c1cn(-c2ccccc2)nc1-c1cccs1)N1CCOCC1 | 17.5% (active)
Nc1nc(Nc2ccccc2)nc(NCCO)c1[N+](=O)[O-] | 0.849%
COc1ccc(C2CC(c3cccs3)=NN2c2nc(C)c(C(C)=O)s2)cc1OC (stereo not drawn) | 14%
COc1ccc(NC(=O)CNC(=O)Cn2ccc3ccccc3c2=O)c(OC)c1 | -1.76%
CCc1ccccc1NC(=O)NCCN1CCCCC1 | -2.65%
C/C(N)=C(/C#N)C(=O)COC(=O)C1=NN(c2ccccc2)C(=O)CC1 | -5.97%
CCCc1nnc(SCC(=O)Nc2ccc(C(=O)OCC)cc2)o1 | 3.14%
COc1ccc2c(Cl)c(C(=O)NCc3ccco3)sc2c1 | 76.1% (active)
CN(Cc1ccccc1)C(=O)c1ccc(COc2ccccc2)cc1 | 7.81%
CN(C)c1nc(=Nc2cccc(Cl)c2)ss1 | 24.1% (active)
COc1ccc(/C=N/NC(=O)C2CC2)c(OC)c1OC | 3.25%
CN(C)CCCNC(=S)N1CCN(c2nc(-c3ccccc3)cs2)CC1 | -1.66%
CN(Cc1c(F)cccc1Cl)S(=O)(=O)c1cccs1 | -2.55%
O=C(O)c1ccc(N/N=C/c2ccc3ncccc3c2)cc1 | 40% (active)
Cc1ccc(S(=O)(=O)N2CCN(C(=O)CSc3cc(C)ccc3C)CC2)c(C)c1 | 12.6%
O=C(Nc1cccc2ccccc12)N1CCC2(CC1)OCCO2 | 22.3% (active)
CCN1CCN(C2CCCCC2NS(=O)(=O)c2ccc(Cl)cc2)CC1 (stereo not drawn) | -3.25%
